Compound activity as filed in PubChem.
Six1-Eya2 blk: inhibitors of human Six1/Eya2 interaction; Q15475+O00167; AlphaScreen GST-Six1/His-Eya2 binding, biochemical; hits give low values; activity change, % (concentration not given with the values); 360,000 compounds, 0.56% hits; AID 651725; in the data active = activity change below about -65%; inconclusive = mostly about -30% to -63%; also: % is scaled to controls: 0 for no effect and ±100 for the full control effect
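Six1/Eya2 binding was read as AlphaScreen signal after compounds were pinned into GST-Six1 plus His-tagged Eya2 (5X stock 250/500 nM) in pH 8.0 Tris/NaCl/TCEP buffer, beads added, then incubated 1 h, 37 C, dark.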
VP16 counter: counter-screen for ROR gamma inhibitors: Gal4-VP16 reporter; 310,000 compounds, 3.5% hits; Drosophila S2 Gal4-VP16 UAS-luciferase, luminescence, 20 h; AID 2546; Potency, µM (top dose mostly 53.6 µM), for inactives: top-dose activity, negative = inhibition, hits mostly inhibitors;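 also: Gal4-VP16 expression switched on by copper sulfate through the metallothionein promoter; potency is read from the fitted curve at half-maximal effect; % is scaled to controls: 0 for no effect and ±100 for the full control effect; nearly all actives have a fitted effect of over 50% in size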
RORgamma inh: blocks mouse ROR gamma transcriptional activity; 310,000 compounds, 5.4% hits; Drosophila S2 Gal4-RORgamma UAS-luciferase reporter, 20 h; Potency, µM (doses to about 53.6 µM), for the others: at the top dose activity change, negative = inhibition, most hits filed as inhibitors; P51450; AID 2551; also: potency is read from the fitted curve at half-maximal effect; % is scaled to controls: 0 for no effect and ±100 for the full control effect; nearly all actives have a fitted effect of over 60% in size
Target sequence (P51450 whole entry, looked up, the tested form may be a part): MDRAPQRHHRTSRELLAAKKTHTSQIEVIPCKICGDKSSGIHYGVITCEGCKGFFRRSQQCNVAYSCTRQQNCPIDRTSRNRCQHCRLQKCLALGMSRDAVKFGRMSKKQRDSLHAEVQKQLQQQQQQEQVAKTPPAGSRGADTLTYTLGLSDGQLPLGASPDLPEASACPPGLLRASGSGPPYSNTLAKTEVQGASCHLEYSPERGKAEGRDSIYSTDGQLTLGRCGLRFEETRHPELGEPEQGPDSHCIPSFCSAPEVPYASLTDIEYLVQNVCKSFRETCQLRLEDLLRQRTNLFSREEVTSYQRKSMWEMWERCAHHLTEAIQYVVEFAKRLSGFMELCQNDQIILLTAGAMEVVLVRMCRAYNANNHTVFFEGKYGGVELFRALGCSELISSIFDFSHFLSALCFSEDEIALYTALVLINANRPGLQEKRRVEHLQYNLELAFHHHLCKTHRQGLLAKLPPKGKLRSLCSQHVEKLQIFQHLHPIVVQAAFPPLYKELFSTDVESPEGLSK
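Schneider cells (Drosophila), stable Gal4 DBD–ROR gamma + UAS-luc; 1 hr cmpd preincubation; Cu2+ induction 700 uM final; 20 hr ambient; luminescence.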
CtBP-E1A blk: blocks the CtBP interaction with E1A. activity change, % (no concentration beside the values). AlphaScreen GST-E1A/His-CtBP binding, 1536-well; hits give low values. 340,000 compounds, 0.49% hits; in the data active = activity change below about -65%; inconclusive = mostly about -30% to -63%; also: % is scaled to controls: 0 for no effect and ±100 for the full control effect
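Steps: dispense buffer (Tris pH 8.0, NaCl 300 mM, TCEP 1 mM, BSA, Tween 20); add 5X protein mix (GST-E1A, His-CtBP, 125 nM each); pin 23 nL compound; 2 h at 37 °C, dark; add 5X beads (50 ug/mL); 1 h; read.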
p53 reactivation: re-activators of mutant p53. H1299 p53-A138V BP100-luciferase reporter, luminescence, 24 h. Potency, µM (series often up to 92.2 µM), inactives show top-dose activity change, positive = activation, usual class: activators. 320,000 compounds, 0.063% hits; also: potency is read from the fitted curve at half-maximal effect; % of control where 0% means no effect; nearly all actives have a fitted effect of over 45% in size
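H1299 (p53-null), stable ts p53-A138V + BP100-Luc; 1000 cells/well, Opti-MEM/10% FBS; cpd 4 pt, 1:5; 24 h, 37 deg C, 5% CO2; detection reagent 10 min RT; luminescence.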
Starred values were filed as active, the others as inactive; ? = inconclusive; · = no result given; [ ] = another dose, or the depositor's remark. Sampled rows, rich in hits. Any-hit rate of the full collection: about 5.4%. Unless noted, calls follow the shape of the dose curve; as a rule, active = well fitted curve in the direction sought with a large enough effect; inconclusive = small, poorly fitted or top-dose-only effect, or another doubt; inactive = no such curve, though single readings can be large; an effect the other way counts as inactive or inconclusive.

SMILES | Six1-Eya2 blk | VP16 counter | RORgamma inh | CtBP-E1A blk | p53 reactivation
CC(C)c1nc2cc(C(=O)N3CCN(c4cnccn4)CC3)ccc2o1 | -0.8 | -10.5% | 9.7% | -0.5 | 28.7%
COc1ccc(/C=N/NC(=O)c2cc3c(OC)ccc(OC)c3[nH]2)cc1O | ? | ? | -42.4% | ? | 3.5%
C=CCn1c(O)c(N=NC(=S)Nc2ccccc2C)c2cc(S(=O)(=O)N3CCOCC3)ccc21 | -10.7 | 2µM* | 0.501µM* | -18.1 | -9.5%
Cc1ccc(C(=O)NC(=S)Nc2cccc(NC(=O)c3ccccc3)c2)cc1[N+](=O)[O-] | -21.1 | 3.55µM* | 2.51µM* | -9.6 | -3.3%
O=C1C=Cc2ccccc2/C1=C/c1[nH]c(=O)[nH]c1O | -10.1 | ? | 6.31µM* | · | -0.1%
C=CCc1cccc(/C=N/NC(=O)CCC(=O)Nc2ccc(F)cc2)c1O | 5.7 | 1µM* | 1µM* | -4.1 | 15.6%
CC(Oc1ccccc1Br)C(=O)N1CCc2ccccc21 (configuration not stated) | 2.4 | 3.3% | 14.1µM* | 12.3 | ?
Cc1nn(-c2ccccc2)c2sc(C(=O)NC3CCCCC3)cc12 | -6.1 | -0.3% | 17.8% | 17.2 | 2.2%
COc1ccccc1N=Nc1nc(-c2ccccc2)c(-c2ccccc2)[nH]1 | ? | 5.01µM* | 3.16µM* | 12.5 | 28.9%
CCn1c(COc2cc(C)ccc2C(C)C)nnc1SCC(=O)Nc1nccs1 | -12.3 | -3.6% | -3.2% | · | -1.4%
C=CCn1c(=S)[nH]c2scc(-c3cccs3)c2c1=O | -6.9 | 0.794µM* | 0.631µM* | 2.3 | 3.2%
N/C(=N\N=C\c1ccc(O)c(O)c1)c1nonc1N | -14.6 | ? | 10µM* | -0.7 | 21.5%
Cc1ccc(C)c(NC(=S)c2ccc3ccccc3n2)c1 | ? | 5.62µM* | 2µM* | ? | ?
Cn1c(-c2ccccc2)cnc1SCC(=O)N1CCCCC1 | 7.5 | 8.91µM* | 5.01µM* | -5.1 | 7.7%
O=C(Nc1nc(-c2ccc(Cl)cc2Cl)cs1)c1ccc(OCC2CCCO2)cc1 (configuration not stated) | 6.4 | 17.8µM* | -36.8% | 2.7 | -5.7%
CC(C(=O)Nc1nccs1)c1ccc([N+](=O)[O-])cc1 (configuration not stated) | 1.4 | 7.7% | -33.6% | · | -6.0%
COc1ccc(C=NNc2nc3ccccc3s2)cc1 | 8.8 | · | · | -4.9 | ·
COc1cnc(-c2ccccc2)nc1Sc1ccccc1 | 11.2 | 0.0% | ? | -5.6 | 2.8%
CCN(C(=O)Nc1cccc(Cl)c1)c1ccccc1 | -3.8 | 13.5% | -1.0% | 0.6 | 5.3%
CCN(CC)CCCCn1c(-c2ccccc2)nc2c(NC3CCCCC3)nc(C)nc21 | · | -15.2% | ? | · | ·
Oc1c(Br)cc(/C=N/NC(=S)NCc2ccco2)cc1Br | -19.1 | -10.4% | ? | -12.1 | -3.0%
CC(C)[n+]1ccn(C2=C([O-])c3ccccc3C(=O)/C2=N\S(=O)(=O)c2ccccc2)c1 | -3.7 | ? | -37.6% | -7.1 | -11.9%
COc1ccc(/C=C/C(=O)c2c(O)cc(C)oc2=O)c(OC)c1 | -6.9 | ? | ? | -2.1 | ?
C[C@H](N)C(=O)N[C@@H](Cc1ccc(F)cc1)C(=O)N[C@@H](CCCN=C(N)N)C(=O)N[C@@H](CC1CCCCC1)C(=O)N[C@@H](CCCCN=C(N)N)C(=O)N[C@@H](Cc1ccc(O)cc1)C(N)=O | · | 1.3% | 15.2% | · | ·
O=C(Cn1nnc(-c2ccccc2)n1)N/N=C/c1cccc([N+](=O)[O-])c1 | 0.0 | 6.7% | ? | 0.0 | -4.9%
SMILES | Six1-Eya2 blk | VP16 counter | RORgamma inh | CtBP-E1A blk | p53 reactivation
COc1ccc(-c2c(C)sc(NC(=O)c3ccnn3C)c2C#N)cc1 | 0.4 | ? | -18.7% | 0.3 | 26.4%
CCCc1ccc(-c2cc(C(=O)NN3CCOCC3)c3ccccc3n2)cc1 | 1.6 | -16.7% | -11.2% | 1.8 | 6.2%
C/C(=N\NC(=S)NC1CCCCC1)c1cccc(C(F)(F)F)c1 | 4.9 | 2.51µM* | ? | -4.1 | 0.4%
CC(=O)c1cc2c(C)c(C(=O)c3ccccc3)oc2cc1O | 1.7 | ? | ? | 11.0 | 49.6%
Cc1cnc(CNc2ccnc(-c3ccc(N(C)C)cc3)n2)cn1 | · | 7.6% | 15.6% | · | ·
CCOC(=O)c1nnc(-c2ccc(C)cc2)nc1Oc1ccccc1Cl | 13.3 | 6.31µM* | 6.8% | -0.8 | 5.7%
O=[N+]([O-])c1ccc(/C=N/Nc2nc(N3CCCCC3)nc(N3CCCCC3)n2)cc1 | -1.4 | -9.3% | -13.3% | · | -1.6%
O=C1/C(=C\c2cc([N+](=O)[O-])ccc2O)SC(=S)N1Cc1ccc(Cl)cc1 | -17.5 | ? | -69.5% | · | -2.9%
CC(C)(C)NC(=S)NC(=O)C12CCC3CC(CC(C3)C1)C2 | 3.0 | 0.0% | 0.708µM* | -1.0 | -8.2%
COc1ccc(N2CCN(C(=O)C3CCCN3S(=O)(=O)c3cccc4nsnc34)CC2)cc1 (configuration not stated) | -5.8 | 3.9% | 4.5% | · | -5.7%
Cc1ccc(OCC(=O)c2ccc(Cl)s2)c([N+](=O)[O-])n1 | -15.2 | 20µM* | ? | -5.3 | 3.8%
S=c1[nH]nc(-c2cccnc2)n1C1CCCCC1 | 11.5 | ? | ? | -1.5 | 23.3%
COc1ccc2c(c1)O[C@H](c1ccc3c(c1)OCO3)[C@@H](OC(=O)Nc1ccc(C)c(Br)c1)C2=O | · | -1.2% | ? | · | ·
O=C(NC(=S)NNC(=O)c1ccc(Cl)cc1Cl)c1cccnc1 | 0.1 | 20µM* | 12.6µM* | -9.6 | 13.8%
COC(=O)Oc1ccc(/C=N/NC(=O)CN(c2ccccc2Cl)S(C)(=O)=O)cc1OC | ? | -0.3% | 0.0089µM* | ? | -1.9%
Oc1ccc(O)c(Cc2nc3ccccc3s2)c1 | -4.1 | 25.1µM* | 7.08µM* | -18.7 | -17.0%
CC(=O)c1cccc(NC(=S)NC(=O)C(C)C)c1 | 6.7 | -0.9% | 12.6µM* | 2.9 | 12.8%
COCCCNC(=O)/C=C/[C@H]1O[C@@H](n2cnc3c(NC(=O)c4ccccc4)ncnc32)[C@H](O)[C@@H]1O | 2.7 | · | · | 3.3 | ·
N#CCCn1cc(/C=N/O)c(-c2ccc(F)cc2)n1 | 0.5 | -5.7% | -14.2% | 6.9 | -0.4%
O=C(O)C1=C(CSc2nnnn2CS(=O)(=O)O)CS[C@@H]2[C@H](NC(=O)[C@H](O)c3ccccc3)C(=O)N12 | · | -5.7% | -12.3% | · | ·
COc1ccc(-c2cc(C(F)(F)F)c(C#N)c(SCC(=O)O)n2)cc1OC | · | -2.8% | 17.3% | · | 0.3%
CCOC(=O)C1=C(c2cccc(F)c2)NC(=S)NC1C (configuration not stated) | -1.4 | ? | 14.1µM* | 2.6 | -1.8%
COc1ccc(NC(=O)c2ccc(C)cc2)c(OC)c1 | -7.8 | 3.5% | 17.5% | 3.4 | ?
O=C(Nc1cc([N+](=O)[O-])ccc1F)C1CC1 | 10.9 | -3.6% | 32.7% | -12.2 | 6.8%
